Results on 40 compounds are retold here after PubChem BioAssay (Tox21).

The structures appear in SMILES notation. Records with an inconclusive call do not appear. Values without a mark were called inactive. Calls follow the shape of the dose curve; as a rule, active = well fitted cell-killing curve with a large enough effect in the repeat runs; inconclusive = weak or mixed curves; inactive = flat fitted curve, though single readings scatter.
% is scaled to controls: 0 for no effect and ±100 for the full control effect.

The test in a line: qHTS RealTime-Glo MT Cell Viability Assay in HepG2 cells - 32 hour (AID 1224877). Also: nearly all actives have a fitted effect of over 55% in size. The conditions noted are these: RealTime-Glo luminescence; series mostly up to 76.8 µM; activity change, negative = cytotoxic: at the top concentration. The source says:
U.S. Tox21 Program National Center for Advancing Translational Sciences [NCATS] NIH Chemical Genomics Center [NCGC] U.S. Environmental Protection Agency [EPA] National Institutes of Environmental Health Sciences [NIEHS] National Toxicology Program [NTP] U.S. Food and Drug Administration [FDA] Tox21 Assay Overview: Measure of cell viability is critical in the cell-base assay. Analysis of cell viability is necessary for the characterization of cell responses to cytotoxic drugs and environmental stress. A RealTime-Glo MT Cell Viability Assay to monitor cell viability in real time of continues cell culture during 40 hours of compound treatment was used to screen Tox21 10K library compounds in HepG2 cells. The RealTime-Glo MT Cell Viability Assay is a nonlytic, homogeneous, bioluminescent method to measure cell viability in real time using a simple, plate-based method. The assay involves adding NanoLuc luciferase and a cell-permeant prosubstrate to cells in culture. Viable cells reduce the proprietary prosubstrate to generate a substrate for NanoLuc luciferase. This substrate diffuses from cells into the surrounding culture medium, where it is rapidly used by the NanoLuc Enzyme to produce a luminescent signal. The signal correlates with the number of viable cells, making the assay well suited for cytotoxicity studies.
Tox21 Assay Protocol Summary: The mixture of HepG2 cell suspension and reagents were dispensed at 600cells/6 ul/well in 1536-well tissue culture treated black solid bottom plates using a Multidrop dispenser. After the assay plates were incubated at a 37 C/5% CO2 incubator for 5 hours, 23 nL of compounds dissolved in DMSO, positive and negative controls was transferred to the assay plate by a pintool work station. The plates were incubated at 37 C for 40 hours. The luminescence intensity were measured at 0h, 8h, 16h, 24h, 32h and 40h time points using ViewLux plate reader during compound treatment.
As for `CCCCCCCCCCCCCC(=O)OCC`, the “activity change, negative = cytotoxic” value was -5.77%. On to `CCc1ncc(C)[nH]1`, for which the “activity change, negative = cytotoxic” value is -0.19%.

As to `CC/C=C\CCOC(=O)c1ccccc1`, the “activity change, negative = cytotoxic” value was -2.4%. As for `C=CCOC(=O)CCCCCCCC`, the “activity change, negative = cytotoxic” value was 1.5%. `CCCCS`: the “activity change, negative = cytotoxic” value is -2.15%. In the case of `COC(=O)N/N=C/c1c[n+]([O-])c2ccccc2[n+]1[O-]`, the “activity change, negative = cytotoxic” value is -4.65% [at 35.3 µM]. `CCCCN1C(=O)c2ccccc2C1=O`: the “activity change, negative = cytotoxic” value is -5.59%. For `CC/C=C/CCCCCCCCCCOC(C)=O`, the “activity change, negative = cytotoxic” value was 7.42%. On to `CC(C)(C)c1ccc(N)cc1`, for which the “activity change, negative = cytotoxic” value was -4.58%. As for `CC(CC(=O)Cl)CC(C)(C)C` (stereo not given), the figure is 12.1%; as for `CCCc1ncc(C(=O)O)s1`, -0.647% [at 35.3 µM]. The result for `CC(C)(C)C(=O)NCCCC(=O)O` reads -0.356% [at 35.3 µM]; that for `CC(C)(Sc1cc(C(C)(C)C)c(O)c(C(C)(C)C)c1)Sc1cc(C(C)(C)C)c(O)c(C(C)(C)C)c1`, -16.7% [at 35.3 µM]. The result for `O=S(=O)(O)CC(O)CCl` (stereo not given) reads 0.359%; that for `O=C[C@@H](O)[C@H](O)[C@H](O)CO`, 3.33%. `CC(=O)Oc1ccc(C(C)=O)cc1`: the “activity change, negative = cytotoxic” value is 0.348%. `O=C(c1ccccc1)c1cccc(O)c1`: the “activity change, negative = cytotoxic” value was 0.218%. On to `CC(=O)SCC(CC(=O)c1ccc(C)cc1)C(=O)O` (stereo not given), for which the “activity change, negative = cytotoxic” value was 2.04% [at 35.3 µM]. As for `O=C1c2ccccc2C(=O)N1CO`, the “activity change, negative = cytotoxic” value was 0.0864%. With `O=S(=O)(O)c1cc(I)c(O)c2ncccc12`, the “activity change, negative = cytotoxic” value was -4.9% [at 35.3 µM]. The result for `CC(C)(C)NCC(O)COc1cccc2c1CCC(=O)N2` (stereo not given) reads -1.12% [at 35.3 µM]. Consider `O=C1Nc2ccccc2C1=O`, for which the “activity change, negative = cytotoxic” value is -1.19%. Take `O=C(O)Cc1ccccc1Oc1ccc(Cl)cc1Cl`: the “activity change, negative = cytotoxic” value was 3.6% [at 35.3 µM]. On to `CO/N=C(\C(=O)O)c1csc(NC(=O)CCl)n1`, for which the “activity change, negative = cytotoxic” value is 0.577% [at 35.3 µM]. As for `C=CC(C)(CCC=C(C)C)OC(=O)C(C)C` (stereo not given), the “activity change, negative = cytotoxic” value is 1.87%. For the compound `C[n+]1ccccc1/C=N/O`, the “activity change, negative = cytotoxic” value is -0.137% [at 35.3 µM]. In the case of `O=C(O)Cc1c(Cl)ccc(Cl)c1Cl`, the “activity change, negative = cytotoxic” value is 1.38%. For the compound `CC(C)C(C)C`, the “activity change, negative = cytotoxic” value is -0.848%. For `CCCCC(CC)CCC(CC(C)C)OS(=O)(=O)O` (stereo not given), the “activity change, negative = cytotoxic” value is 2.02%. Regarding `O=C(O)/C=C(\CC(=O)O)C(=O)O`, the “activity change, negative = cytotoxic” value is 0.817% [at 35.3 µM]. `N=C(N)N1CCc2ccccc2C1`: the activity change, negative = cytotoxic was 0.278% [at 6.97 µM]. The result for `CCN1CCN(C(=O)N[C@@H](C(=O)N[C@@H]2C(=O)N3C(C(=O)O)=C(CSc4nnnn4C)CS[C@H]23)c2ccc(O)cc2)C(=O)C1=O` reads 0.52% [at 35.3 µM]. With `Cc1nnc(C(=O)NC(C)(C)c2nc(C(=O)NCc3ccc(F)cc3)c(O)c(=O)n2C)o1`, the “activity change, negative = cytotoxic” value is -3.42% [at 35.3 µM].

Turning to `C[C@@H]1NC(=O)[C@@H](N)CNC(=O)[C@H](C2CCNC(N)=N2)NC(=O)/C(=C/NC(N)=O)NC(=O)[C@H](CNC(=O)C[C@@H](N)CCCN)NC1=O` (stereo not given in full), the activity change, negative = cytotoxic was 3.72% [at 0.29 µM]. As for `Cc1cc(=O)oc2cc(O[C@@H]3SC[C@@H](O)[C@H](O)[C@H]3O)ccc12`, the “activity change, negative = cytotoxic” value was 4.03% [at 35.3 µM].

In the case of `CC(O)C(CO)C(C)O` (stereo not given), the “activity change, negative = cytotoxic” value is -0.381%. As for `COc1cnc(NS(=O)(=O)c2ccc(N)cc2)nc1`, the “activity change, negative = cytotoxic” value is 0.659% [at 35.3 µM]. As for `CC(=O)c1ccc(O)c(C(N)=O)c1`, the figure is 2.85% [at 35.3 µM]; as for `Cc1nc2ccc(Cl)cc2[nH]1`, 1.64%; as for `Cc1cc(O)c(Cl)cc1C`, -0.903%.
